{"source": "PubChem BioAssay (NCI)", "note": "About 83,000 compounds went through this panel and 20% of them were active in at least one assay; those are over-represented in the sample as a whole.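 Plates (96-well) were seeded with cells, treated with compound at one concentration, and incubated for 48 hours before percent growth was determined.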 Active and inactive are the calls of the source. How the source made its calls: active means growth percent below 10; inactive means the rest."}
{"system": "NCI-H522 lung", "assay": "NCI-60 one-dose screen, 48 h (100 = growth as untreated, 0 = no growth, -100 = all killed)", "conditions": "10 µM unless noted"}
{"compound": "Cc1ccc(Nc2nc(N)nc(CSCC(=O)NN)n2)cc1", "growth": "96.7% (inactive)"}
{"compound": "O=C(CSc1nnc(-c2ccc(NC(=O)c3cccnc3)cc2)o1)N[C@@H](Cc1ccc(O)cc1)C(=O)O", "growth": "91% (inactive)"}
{"compound": "O=C(Nc1ccc(Cl)cc1)Nc1ccc(Cl)c(C(F)(F)F)c1", "growth": "3.9% (active)"}
{"compound": "Cc1ccc(NCCN(C)C)c2c(=O)c3ccccc3sc12", "growth": "16.8% (inactive)"}
{"compound": "COc1cc(/C=C/C(=O)N2CCN(C(=O)c3cc(OC)c(OC)c(OC)c3)CC2)ccc1OCCCN1C(=O)c2cccc3cccc(c23)C1=O", "growth": "65.4% (inactive)"}
{"compound": "Cc1ccc(S(=O)(=O)N/N=C\\c2cc(Cl)ccc2O)cc1", "growth": "80.3% (inactive)"}
{"compound": "Cc1ccc(S(=O)(=O)n2cc(CNc3ccc(N4CCOCC4=O)cc3)c3ccccc32)cc1", "growth": "-10.5% (active)"}
{"compound": "CCOc1ccccc1-n1c(CN2CCN(C(=O)COc3ccc(CNCCCCCCN4C5CCCC4CC(OC(=O)Nc4cc(C)ccc4OC)C5)cc3)CC2)nc2ccccc2c1=O", "note": "(stereo not given)", "growth": "-86.7% (active)"}
{"system": "A549/ATCC NSCLC", "assay": "NCI-60 one-dose screen, 48 h (100 = growth as untreated, 0 = no growth, -100 = all killed)", "conditions": "10 µM unless noted"}
{"compound": "Cc1ccc(Cl)cc1NC(=O)c1cc2ccccc2cc1O", "growth": "13.9% (inactive)"}
{"compound": "CC1SC(c2ccc(OCc3ccccc3)cc2)N(NC(=O)C(O)(c2ccccc2)c2ccccc2)C1=O", "note": "(stereo not given)", "growth": "49.3% (inactive)"}
{"compound": "O=c1cc(C2NNC(=S)N2)c2ccc3ccccc3c2o1", "note": "(stereo not given)", "growth": "108% (inactive)"}
{"compound": "O=[N+]([O-])c1ccc(OCCO)cc1", "growth": "105% (inactive)"}
{"compound": "O=C(/C=C/c1ccco1)c1ccc(Nc2nc(Nc3ccc(F)cc3)nc(Nc3ccc(Cl)cc3)n2)cc1", "growth": "38.3% (inactive)"}
{"compound": "CCOC(=O)c1c(-c2ccc(Cl)cc2)c(C#N)c(=O)n(-c2ccccc2CC)c1N", "growth": "85% (inactive)"}
{"compound": "COC(=O)[C@]12CC[C@@H](C)[C@H](C)[C@@H]1C1=CC[C@@H]3[C@@]4(C)C(C=O)=C[C@@](C)(COC(C)=O)C4=CC[C@@]3(C)[C@]1(C)CC2", "growth": "5.26% (active)"}
{"compound": "C[C@]12CC[C@@H]3c4cc(OC(F)F)c(O)cc4CC[C@H]3[C@@H]1CC[C@@H]2OS(N)(=O)=O", "growth": "31.3% (inactive)"}
{"compound": "NCCCNc1nc2ccccc2c2c(=O)c3cccc(Cl)c3sc12", "growth": "-2.55% (active)"}
{"compound": "O=C(N=c1oc2ccccc2cc1-c1cc2ccccc2[nH]1)c1ccc(Cl)cc1", "growth": "51.3% (inactive)"}
{"compound": "CSc1n(Cc2ccc3ccccc3c2)c(C)c[n+]1Cc1ccc2ccccc2c1", "growth": "16.5% (inactive)"}
{"compound": "COC(=O)CCC1=C(C)C2=NC1=CC1=NC(=CC3=NC(=Cc4[nH]c(/c(=C(/C)O)c4C)=C2)C(C(C)=O)=C3C)C(C)=C1CCC(=O)OC", "growth": "88.6% (inactive)"}
{"compound": "COc1ccc(Nc2nnc(SCc3ccccc3F)s2)cc1", "growth": "102% (inactive)"}
{"compound": "O=C(N/N=C/C=C/c1ccc([N+](=O)[O-])o1)c1cc2ccccc2cc1O", "growth": "4.04% (active)"}
{"compound": "OC(COc1ccccc1Cl)COc1ccccc1Cl", "growth": "93.2% (inactive)"}
{"compound": "c1ccc(-c2nc([P+](c3ccccc3)(c3ccccc3)c3ccccc3)c(N3CCOCC3)o2)cc1", "growth": "15.4% (inactive)"}
{"compound": "O=C1CCc2c(sc3[nH]c(=S)n(-c4ccc(OC(F)(F)F)cc4)c(=O)c23)C1", "growth": "77.1% (inactive)"}
{"compound": "COc1ccc(C2CC(c3cccc(OC)c3)=NN2C(=O)c2cc(OC)c(OC)c(OC)c2)cc1", "note": "(stereo not given)", "growth": "32.5% (inactive)"}
{"compound": "CCOC(=O)C/C(C)=N\\NC(=O)c1ccncc1", "growth": "105% (inactive)"}
{"compound": "COc1ccc2oc3c(C)c4c(c(C)c3c2c1)C(=O)N(Cc1ccccc1)C4=O", "growth": "83.9% (inactive)"}
{"compound": "CC(C)=C[C@@H]1c2c(c3ccccc3n(C)c2=O)O[C@H]2c3c(c4ccccc4n(C)c3=O)OC(C)(C)[C@@H]12", "growth": "89.3% (inactive)"}
{"compound": "C=C1C(=O)O[C@H]2[C@H]1CC/C(COC(=O)C(=O)c1c[nH]c3ccccc13)=C\\CC[C@@]1(C)O[C@@H]21", "growth": "9.03% (active)"}
{"compound": "Oc1ccc(CN2CCC(N3CCOCC3)CC2)c2cccnc12", "growth": "14.1% (inactive)"}
{"compound": "O=C1CCC2=C3C4CCCCC4C(=O)C4CCCC(OC2C1)C34", "note": "(stereo not given)", "growth": "48.9% (inactive)"}
{"compound": "Cc1cc(=O)[nH]c(N=Nc2c(O)[nH]c3ccccc23)n1", "growth": "103% (inactive)"}
{"compound": "COc1cc(OC)cc(C2CC(=O)Nc3c2c(C)nn3-c2nc3ccccc3[nH]2)c1", "note": "(stereo not given)", "growth": "15.2% (inactive)"}
{"compound": "CC1O[C@@H](OC2[C@H](OC(=O)/C=C/c3ccc(O)c(O)c3)C(COC3O[C@H](C)C(O)C(O)[C@@H]3O)O[C@@H](OCCc3ccc(O)c(O)c3)[C@H]2O)[C@@H](O)C(O)[C@H]1O", "note": "(stereo not given in full)", "growth": "89.8% (inactive)"}
